Data published in PubChem BioAssay (NCI).
The panel holds about 79,000 compounds, 15% with a hit somewhere; the sample as a whole holds those more often. Unmarked numbers belong to inactive results. Calls of active or inactive are those of the source. Rule as the data show it: active = growth inhibition above about 70%; inactive = the rest. Where a SMILES comes first, the peptide text is derived from it. [ ]: non-standard residue; d: D form. The star is where a group is joined. Cbz = O=C(OCc1ccccc1)*; Nva = CCC[CH](N)C(=O)O; Aib = CC(C)(N)C(=O)O

Assay: NCI Yeast Anticancer Drug Screen. Data for the mec2-1 strain (AID 157)
Conditions: S. cerevisiae mec2-1 strain, at 50.0 µM, active compounds read high
Method: Growth inhibition of yeast strains with defined genetic alterations is measured as a screen for potential anti-cancer activity. Selected strains with alterations in DNA damage repair or cell cycle control were exposed to compounds and growth inhibition was measured relative to vehicle treated controls. The strain used in this assay is mec2-1
Cc1ccc(NC(=O)C2C3CC4OC(=O)C2C4C3)cc1 (stereo not given) gave a growth inhibition of -4.45%. Compound CCOC(=O)C1(C)CCCc2sc(N)c(C#N)c21 (stereo not given) has a growth inhibition of -7.55%. Work on O=CNc1ccccc1-c1ccccc1 yielded a growth inhibition of -15%. CN(C)C(=O)c1cc2ccccc2[nH]1 showed a growth inhibition of 16.4%. In the case of C[n+]1c(-c2ccc(/C=N/NC(=O)C(=O)N/N=C/c3ccc(-c4cn5ccsc5[n+]4C)cc3)cc2)cn2ccsc21, the growth inhibition is reported as 88% (active). For COc1ccc(CCC(=O)O)c(C(CC(=O)O)C(=O)O)c1OS(=O)(=O)c1ccc(C)cc1 (stereo not given), the growth inhibition was -30.3%. With Nc1ncnc2c1ncn2CCOCC(O)CO (stereo not given) the growth inhibition was -4.3%. Compound CC(=O)OCC1CCCCO1 (stereo not given) has a growth inhibition of -1.65%. Compound [B-]([C+]1CCCCC1)N1C=CC=CC1 has a growth inhibition of 1.4%. COc1ccc2c(c1)c(=O)c1c(NCCCN(C)C)ccc3ncn2c31 gave a growth inhibition of -5.35%. For C[C@H](CCC(=O)NCCS(=O)(=O)O)[C@H]1CC[C@H]2[C@@H]3CC[C@@H]4C[C@H](O)CC[C@]4(C)[C@H]3CC[C@]12C, the growth inhibition was -21.1%. For COc1cc(OC)c(C(=O)c2ccccc2N)c(OC)c1, the growth inhibition was -0.35%. Work on COc1ccc(C2C(C#N)=C(N)NC(=O)C2C(N)=O)cc1 (stereo not given) yielded a growth inhibition of -11.8%. Work on O=C1C(Cl)=C(N(C(=O)c2ccccc2)C(=O)c2ccccc2)C(=O)c2ccccc21 yielded a growth inhibition of -3.7%. In the case of CCCCC(CCC)OC(=O)Nc1cccc2ccccc12 (stereo not given), the growth inhibition is reported as 0.35%. CCCCC(/C=C(/C)C(=O)O)CC (stereo not given) gave a growth inhibition of 1.6%. Compound CCCC(NC(=O)OCc1ccccc1)C(=O)NC(CCSC)C(=O)O (stereo not given) (Cbz-[Nva]-Met-OH; configuration not given here) has a growth inhibition of -1.6%. C=CCOC(=O)NC(Cc1ccc(O)cc1)C(=O)O (stereo not given) gave a growth inhibition of -4.85%. CN/N=C(\C)CC(=O)Nc1cccc(Cl)c1C showed a growth inhibition of -17.6%. Compound CCCCCC/C=C\CCCCCCCCCC1=CC(=O)C=C(OC)C1=O has a growth inhibition of -10.2%. Cc1ccc(N=Cc2ccc3c(c2)OCO3)cc1C showed a growth inhibition of 6.2%. With CCC(=O)OC1C(OC2C(C)C(OC3CC(C)(OC)C(O)C(C)O3)C(C)C(=O)OC(CC)C(C)(O)C(O)C(C)C(=O)C(C)CC2(C)O)OC(C)CC1N(C)C (stereo not given) the growth inhibition was -28.1%. Compound Cc1ccc(Cl)cc1NC(=O)/C=C/c1ccccc1 has a growth inhibition of 8.4%. Compound CN(C1c2ccccc2Oc2ccccc21)S(=O)(=O)c1ccc([N+](=O)[O-])cc1 has a growth inhibition of -2.7%. NC(C(=O)O)c1ccc(F)cc1 (stereo not given) showed a growth inhibition of -1.4%. Work on O=C(CCn1[nH]c(=O)c(Cl)c(Cl)c1=O)NO yielded a growth inhibition of -14.1%. Compound CC1=CC(C)(C)NC(=S)N1c1ccc(C)cc1S(=O)(=O)O has a growth inhibition of -1.7%. CC(C)(NC(=O)C(C)(C)NC(=O)OCc1ccccc1)C(=O)O (Cbz-[Aib]-[Aib]-OH) gave a growth inhibition of -3.6%. Nc1cccc2c1C(=O)OC2=O showed a growth inhibition of -6.2%. Oc1ccccc1C1SCSCS1 gave a growth inhibition of 12.9%. In the case of O=C(Nc1cccc([N+](=O)[O-])c1)C1C(=O)N(c2cccc([N+](=O)[O-])c2)C(=O)/C1=N/O (stereo not given), the growth inhibition is reported as -7.4%. Work on C=CC1CC[N-]CC1.[Cl][Cu][Cl] yielded a growth inhibition of -1.9%. For CCC1(CCCCCBr)OCCO1, the growth inhibition was 12.6%. In the case of Cc1nc(=O)n2c(c1C(=O)Nc1ccc(Cl)cc1)NCC2, the growth inhibition is reported as -3.35%. In the case of C=CCOCn1ccc(NC(=O)c2ccccc2)nc1=O, the growth inhibition is reported as -57.1%. O=C(Cc1nc2ccc(Cl)cc2[nH]c1=O)c1ccncc1 gave a growth inhibition of -11.6%. Work on O=C(Nc1ccc2ccccc2c1)c1ccc(Cl)cc1Cl yielded a growth inhibition of 14.2%. CC/C(=N\O)c1ccc2cc(Cl)c3ccccc3c2c1 gave a growth inhibition of 25.4%. Work on N#CC1(Nc2ccc(-c3ccc(NC4(C#N)CCCC4)cc3)cc2)CCCC1 yielded a growth inhibition of -16.4%. CCCCCCCCCSCCS showed a growth inhibition of 7.4%.
